PubChem BioAssay AID1159580 (chemical genetic matrix, 2015)
Among all 5,500 compounds or so, about 2,000 (36%) were called active. Roughly 18% stayed inconclusive and do not appear here. Rule as the data show it: active = normalized growth mostly below about 0.91 (no sharp cut-off); inconclusive = no clear call, values can overlap the other calls; inactive = mostly above about 0.92. This is one part of the list.

Experiment: chemical genetic growth profiling, strain panel (AID 1159580);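 also: tested at 20 µM; growth read once vehicle control cultures reached saturation at 30 °C; 1 = growth at the plate median or of vehicle wells; lower values mean less growth of the strain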
Conditions: growth OD

Measured: normalized growth

O=[N+]([O-])c1ccc(N2CCOCC2)cc1
inactive: S. cerevisiae deletion strains, locus YAL013W, strain DEP1, stronger effect = lower value 0.996 | S. cerevisiae deletion strains, locus YBR229C, strain ROT2, stronger effect = lower value 1 | S. cerevisiae deletion strains, locus YCL061C, strain MRC1, stronger effect = lower value 1.02 | S. cerevisiae deletion strains, locus YDL101C, strain DUN1, stronger effect = lower value 1.06 | S. cerevisiae deletion strains, locus YDL134C, strain PPH21, stronger effect = lower value 0.969 | S. cerevisiae deletion strains, locus YDR150W, strain NUM1, stronger effect = lower value 1.05 | S. cerevisiae deletion strains, locus YEL061C, strain CIN8, stronger effect = lower value 0.969 | S. cerevisiae deletion strains, locus YGR078C, strain PAC10, stronger effect = lower value 1.03 | S. cerevisiae deletion strains, locus YHR030C, strain SLT2, stronger effect = lower value 1.05 | S. cerevisiae deletion strains, locus YHR087W, strain rtc3, stronger effect = lower value 0.937 | S. cerevisiae deletion strains, locus YJR043C, strain POL32, stronger effect = lower value 1.04 | S. cerevisiae deletion strains, locus YJR075W, strain HOC1, stronger effect = lower value 0.978 | S. cerevisiae deletion strains, locus YLR039C, strain RIC1, stronger effect = lower value 0.991 | S. cerevisiae deletion strains, locus YLR058C, strain SHM2 (second series), stronger effect = lower value 0.976 | S. cerevisiae deletion strains, locus YLR085C, strain ARP6, stronger effect = lower value 0.98 | S. cerevisiae deletion strains, locus YLR262C, strain YPT6, stronger effect = lower value 0.962 | S. cerevisiae deletion strains, locus YML094W, strain GIM5, stronger effect = lower value 0.939 | S. cerevisiae deletion strains, locus YMR219W, strain ESC1, stronger effect = lower value 0.992 | S. cerevisiae deletion strains, locus YMR263W, strain SAP30, stronger effect = lower value 1.03 | S. cerevisiae deletion strains, locus YNL153C, strain GIM3, stronger effect = lower value 1.03 | S. cerevisiae deletion strains, locus YNL298W, strain CLA4 (second series), stronger effect = lower value 0.988 | S. cerevisiae deletion strains, locus YNL322C, strain KRE1, stronger effect = lower value 0.965 | S. cerevisiae deletion strains, locus YNR030W, strain Alg12, stronger effect = lower value 0.974 | S. cerevisiae deletion strains, locus YPL055C, strain LGE1, stronger effect = lower value 0.971 | S. cerevisiae deletion strains, locus YPL241C, strain CIN2, stronger effect = lower value 1.01 | S. cerevisiae deletion strains, locus YPR135W, strain CTF4, stronger effect = lower value 1.02 | S. cerevisiae strains, strain wild type, stronger effect = lower value 0.982
